Data as given in PubChem BioAssay (NCI).
About 83,000 compounds went through this panel and 20% of them were active in at least one assay; those are over-represented in the sample as a whole.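 Single-concentration screen, 48 h exposure, 96-well plates. Endpoint: percent growth. Below 10 = active.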 Unmarked numbers belong to inactive results. Activity calls are given as the source filed them.

Experiments:
Test in all cases: NCI-60 one-dose screen, 48 h (100 = growth as untreated, 0 = no growth, -100 = all killed)
HCT-15 colon = conditions: 10 µM unless noted
HT29 colon = conditions: 10 µM unless noted
SNB-75 CNS = conditions: 10 µM unless noted
SNB-19 CNS = conditions: 10 µM unless noted
PC-3 prostate = conditions: 10 µM unless noted
SK-MEL-5 melanoma = conditions: 10 µM unless noted
UACC-62 melanoma = conditions: 10 µM unless noted
LOX IMVI melanoma = conditions: 10 µM unless noted
SK-MEL-28 melanoma = conditions: 10 µM unless noted
SK-MEL-2 melanoma = conditions: 10 µM unless noted
SN12C renal = conditions: 10 µM unless noted
UO-31 renal = conditions: 10 µM unless noted
TK-10 renal = conditions: 10 µM unless noted
ACHN renal = conditions: 10 µM unless noted
CAKI-1 renal = conditions: 10 µM unless noted
A498 renal = conditions: 10 µM unless noted
MOLT-4 leukemia = conditions: 10 µM unless noted
EKVX NSCLC = conditions: 10 µM
CCRF-CEM leukemia = conditions: 10 µM
U251 CNS = conditions: 10 µM unless noted

Compound | growth (HCT-15 colon) | growth (HT29 colon) | growth (SNB-75 CNS) | growth (SNB-19 CNS) | growth (PC-3 prostate) | growth (SK-MEL-5 melanoma) | growth (UACC-62 melanoma) | growth (LOX IMVI melanoma) | growth (SK-MEL-28 melanoma) | growth (SK-MEL-2 melanoma) | growth (SN12C renal) | growth (UO-31 renal) | growth (TK-10 renal) | growth (ACHN renal) | growth (CAKI-1 renal) | growth (A498 renal) | growth (MOLT-4 leukemia) | growth (EKVX NSCLC) | growth (CCRF-CEM leukemia) | growth (U251 CNS) [%]
COc1cc2c(c3c1c(=O)c1cccc(F)c1n3C)C=CC(C)(C)O2 | 71.8% | 74.6% | 99.1% | 104% | 72.3% | 94.2% | 75.6% | 88.8% | 94.4% | 113% | 64.3% | -26.5% (active) | 95.2% | 47.9% | -64% (active) | 90% | 85.2% | – | – | –
Nc1nc2c(c3ncncc13)C(c1cccc(C(F)(F)F)c1)Cc1ncncc1-2 (configuration not stated) | 27% | 9.73% (active) | 8.31% (active) | 33.9% | 26.4% | 21.1% | 43.4% | 36.8% | 63.7% | 48.2% | 55.2% | 51% | 50.6% | 45% | 34.5% | -6.07% (active) | 29.2% | 48% | 13.5% | –
Cc1ccc(OCCn2ccc(=O)n(CCOc3ccc(Cl)cc3C(=O)c3cc(C)cc(C)c3)c2=O)cc1 | 27.8% | 18.9% | 33.5% | 57.5% | 29.2% | 49.2% | 32.7% | 47% | 68.3% | 41.2% | 62% | 41.8% | 61.7% | 60.6% | 47.6% | 33.7% | 19.2% | 47% | 25.7% | –
Cc1nc2c(nnn2-c2ccccc2)c2nc(-c3ccccc3)oc(=O)c12 | 101% | 113% | 99.1% | – | 105% | 104% | 97.2% | 98.3% | 104% | 108% | 103% | 86.5% | 104% | 105% | 93.8% | 98.6% | 112% | 99.3% | 111% | 110
CCOC(=O)c1c(C)oc2ncnc(Nc3ccc(NC(=O)Nc4ccc(CC)cc4)cc3)c12 | 105% | 103% | 80.6% | 98% | 90.8% | 93.8% | 108% | 100% | 105% | 120% | 107% | 94.8% | 112% | 98.9% | 98.4% | – | 98.7% | 102% | 93.8% | –
O=C(Nc1ccc(-n2cc(-c3ccncc3)c(-c3ccc(Cl)c(O)c3)n2)cc1)c1cc(Cl)cc(Cl)c1 | 11.1% | 1.94% (active) | 16.4% | 72.4% | – | -85.1% (active) | 39.2% | 40.3% | 29.7% | – | 70.2% | 12.3% | 61.3% | 57.3% | -32.1% (active) | 95.9% | 24.3% | 75.7% | – | 41.9
COc1cc(OC)c(NC(=O)n2ncc3cc(Nc4ncnc5ccccc45)ccc32)cc1Cl | 93.8% | 80.3% | 118% | 90.6% | 97.5% | 94.3% | 105% | 102% | 98.7% | 102% | 95.6% | 64.1% | 30.8% | 55.1% | 53.6% | 54.2% | 96.3% | 33% | 102% | –
Nc1nc2c(c3cnccc13)C(c1cccc(Cl)c1)Cc1cnccc1-2 (configuration not stated) | 7.84% (active) | 4.99% (active) | 21% | 29.2% | 12.8% | -16.3% (active) | 26.7% | 8.05% (active) | 56% | 26.8% | 33.8% | 26.1% | 23.9% | 15% | 25.2% | -5.65% (active) | 16.5% | 24.2% | 13.3% | –
N=C(N)c1ccc(-c2ccc(-c3ccc(Cl)cc3)s2)s1 | -84.8% (active) | -33.3% (active) | -96.4% (active) | -81.8% (active) | -91% (active) | 2.66% (active) | -31.2% (active) | -89.4% (active) | -87.8% (active) | -29.6% (active) | -50% (active) | -87.5% (active) | -55.3% (active) | -97% (active) | -11.6% (active) | 50.9% | -59.6% (active) | -70.7% (active) | -70.8% (active) | –
CCCCCSc1ccc2nc(NC(=O)OCC)sc2c1 | 25.2% | 13.2% | 0.686% (active) | 37.4% | 21.3% | 5.59% (active) | 29.2% | 38.4% | 61.9% | 45.5% | 52.5% | 38.3% | 49.7% | 39.7% | 27.6% | -0.27% (active) | 26.5% | 30.3% | 12.4% | –
CCOC(=O)c1cc(C(=O)c2ccc(Br)cc2)n2cc(C)cc(C)c12 | 95.5% | 82.3% | 82.8% | 87% | 84.1% | 96.2% | 89.3% | 92.3% | 98.5% | 91.3% | 101% | 86.8% | 114% | 104% | 82.1% | 78.4% | 98.9% | 99.5% | 83.9% | –
Nc1nc2c(c3cnccc13)C(c1ccc(Cl)c(Cl)c1)Cc1cnccc1-2 (configuration not stated) | -19.5% (active) | 8.17% (active) | -26.9% (active) | 13.7% | 5.13% (active) | -92.2% (active) | -37.3% (active) | -42.7% (active) | -41.3% (active) | -36.3% (active) | 2.42% (active) | -39.9% (active) | -40% (active) | -67.1% (active) | 4.1% (active) | -45.6% (active) | 2.48% (active) | 5.75% (active) | 3.33% (active) | –
CCOC(=O)c1csc(-c2ccc(COC(=O)c3ccccc3)o2)n1 | 96% | 104% | 92% | 97.5% | 96.6% | 98.2% | 102% | 110% | 101% | 107% | 96.1% | 83.5% | 107% | 95% | 81.2% | 112% | 4.16% (active) | – | – | –
CN1NC(c2ccccc2)NN(C)C1=O | 96.6% | 107% | 77.8% | 97.2% | 88.6% | 97.8% | 91.6% | 92.5% | 107% | 110% | 98.4% | 67.8% | 114% | 95.1% | 85.4% | 119% | – | – | – | –
O=c1c(N=Nc2nccs2)c(-c2ccccc2)[nH]n1-c1nc(-c2ccccc2)cs1 | 19.5% | 32.2% | 61% | 24.4% | 32.8% | 15.2% | 12.3% | – | 47.1% | 22.8% | 35% | 36.4% | 45.6% | 35.4% | 35.6% | 28.6% | 30.3% | 53.1% | 25.5% | –
N=C(N)c1ccc(-c2ccc(-c3cc(Cl)cc(Cl)c3)s2)cc1 | -85.9% (active) | -38% (active) | -90.6% (active) | -73.5% (active) | -81.6% (active) | -93.7% (active) | -80.4% (active) | -78.6% (active) | -86.4% (active) | -46.1% (active) | -77% (active) | -77.5% (active) | -74.8% (active) | -94.4% (active) | -90.2% (active) | -94.6% (active) | -50.3% (active) | -72% (active) | -67.1% (active) | –
N=C(N)c1ccc(-c2ccc(-c3ccc(F)cc3)s2)cc1 | -92.8% (active) | -64.1% (active) | -99.2% (active) | -86.5% (active) | -94% (active) | -99% (active) | -91.8% (active) | -95.1% (active) | -85.9% (active) | -62.1% (active) | -71.2% (active) | -88.4% (active) | -79.9% (active) | -91.8% (active) | -95.1% (active) | -87.8% (active) | -58.8% (active) | -91.4% (active) | -62% (active) | –
